# Results: PubChem BioAssay AID2685 (National Center for Advancing Translational Sciences (NCATS), 2010)
# In all, about 320,000 compounds went through this assay and about 2,100 (0.66%) were called active. Inconclusive results (about 53%) are left out. Calls come from the whole dose curve; as a rule, active = well fitted inhibition curve with a large enough effect in the signal ratio, with a control signal flat (not every such curve was filed as active); inconclusive = small, poorly fitted or top-dose-only effect, or effect the other way, or a change in a side signal; inactive = flat fitted curve, though single readings scatter; the % refers to the signal ratio. Many of the other results were omitted from the sample, so actives are more common in it than they were.
# Experiment: qHTS Assay for Lipid Storage Modulators in Drosophila S3 Cells;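 for cell number change: cells counted by Cell Tracker Red CMTPX staining in the red channel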
# Details: BODIPY lipid droplet fluorescence, 18-24 h, cells fed with added oleic acid; cell number change: measured here: cell count max response; series mostly up to 46.1 µM
# How it was run: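 Drosophila S3 cells loaded with oleic acid (400 uM, as added) and compounds at several concentrations; lipid droplets imaged by 488-nm laser-scanning cytometry, 500–530 nm intensity and object ratio to cell channel. Percent activity normalized to 20 uM Triacsin C.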
# Potency is the fitted concentration of half-maximal effect.
SMILES,Potency,cell number change,outcome
COc1ccc(-c2noc(C3CCCN(C(=O)c4ccc(C)cc4)C3)n2)cc1 (configuration not stated),inactive,10.5%,–
Cc1cc2nc(NC3=NCN(CCN4CCOCC4)CN3)nc(C)c2cc1C,inactive,-6.7%,–
CCCOc1ccc(N2C(=O)CC(N3CCN(c4ccccc4F)CC3)C2=O)cc1 (configuration not stated),inactive,-7.57%,–
CC(=O)/C(=C/Nc1ccc(Oc2ccccc2)cc1)c1ccccc1,inactive,–,–
CN(C)S(=O)(=O)Nc1ccc(Br)cc1F,23.1 µM (active),-21.1%,–
CCCOC(=O)Cn1c(=O)c2cc3c(=O)n(CC(=O)OCCC)c(=O)c3cc2c1=O,inactive,-10.2%,–
CCCNC(=O)c1ccc(N2CCC3(CC2)CC(c2ccccc2)=NO3)c(NC(=O)c2ccco2)c1,5.17 µM (active),-21.9%,–
O=C(C1CC1)N1CCN(c2ccc(O)cc2)CC1,inactive,22.2%,–
COc1ccc(CC(=O)OCC(=O)N2CCCc3ccccc32)cc1,inactive,-4.06%,–
CC(C)CC(=O)NC(c1ccccc1)c1c(O)ccc2ccccc12 (configuration not stated),inactive,-6.8%,–
O=C(Cc1c(Sc2ccccc2)c2ccccc2n1Cc1ccccc1)NCCO,13 µM (active),–,–
NC(=O)c1cc(C(=O)Cc2ccc(Cl)cc2)c[nH]1,inactive,23.6%,–
Cc1nc2ccc(NS(=O)(=O)c3ccc(F)cc3)cc2s1,inactive,20%,–
CCCCC[C@H]1CN(C2CCCCC2)C(=O)[C@@H]1CC(=O)NCc1ccccc1,16.4 µM (active),-8.08%,–
COc1ccc(-c2csc(NC(=O)CN3C(=O)C4CCCCC4C3=O)n2)c(OC)c1 (configuration not stated),inactive,-28.9%,–
C=CCn1c(SCC(N)=O)nc2sc3c(c2c1=O)CCC3,inactive,-3.38%,–
CC(=O)NC(c1ccccc1)c1c(O)ccc2ccccc12 (configuration not stated),inactive,0.433%,–
C=CCN(C(=O)c1csnn1)C(C(=O)NC1CCCC1)c1ccc(Cl)cc1 (configuration not stated),inactive,-41%,–
CCOC(=O)c1c2c3c(cccc3n(C)c1=O)C(=O)c1ccccc1-2,13 µM (active),-24.8%,–
COC(=O)c1ccc2c(=O)n(CCCCCC(=O)NC(C)C)c(=O)[nH]c2c1,inactive,–,–
Cc1cc(N=Nc2c(O)c3ccccc3[nH]c2=O)ccc1N=Nc1ccc(C(=O)N(C)C)cc1,20.6 µM (active),-11.6%,–
CSc1c(CC(=O)NCCCO)n(Cc2ccccc2)c2ccccc12,inactive,-1.72%,–
Nc1c(-c2ccc3c(c2)OCCO3)oc2ccccc2c1=O,1.84 µM (active),-8.11%,–
COc1ccc(C(C)=O)cc1COC(=O)CNC(=O)c1ccc(Cl)cc1,inactive,-0.097%,–

SMILES,Potency,cell number change,outcome
Cc1noc(C)c1C(=O)OCC(=O)Nc1cccc(S(=O)(=O)N(C)C)c1,inactive,-1.55%,–
COc1ccc(N(CC(=O)NCc2ccc3c(c2)OCO3)C(=O)c2csnn2)cc1,1.16 µM (active),-14.1%,–
Cc1ccc(-n2ncc(C(=O)N3CCN(C(=O)c4ccco4)CC3)c2-n2cccc2)cc1,inactive,-13.4%,–
CSc1ccc(C(=O)C2CCCN(C(=O)c3cc4cc(F)ccc4[nH]3)C2)cc1 (configuration not stated),inactive,18.3%,–
COCCn1c(=O)[nH]c(=O)c2c(C(F)(F)F)cc(-c3cccs3)nc21,inactive,6.31%,–
O=C(Nc1ccccc1)NC1CCN(Cc2c(F)cccc2Cl)CC1,inactive,4.31%,–
O=c1[nH]c(N2CCCCCC2)nc2ncn(Cc3ccccc3)c12,inactive,7.21%,–
Cc1c(N=Cc2ccccn2)c(=O)n(-c2ccccc2)n1C,16.4 µM (active),-11.2%,–
Cn1c(=O)c(C(=O)NCc2ccccc2)c(O)c2ccccc21,inactive,–,–
CCOc1cc(S(=O)(=O)NCc2ccccc2)ccc1Br,inactive,-16.8%,–
CCn1c(=O)c(C(=O)NCc2ccccc2OC)c(O)c2ccccc21,inactive,3.38%,–
O=C(Nc1ccc(C(F)(F)F)cc1)c1cccc(-n2cnnn2)c1,inactive,8.84%,–
O=C(c1ccc(CS(=O)c2cccc(Cl)c2)o1)N1CCCCCC1 (configuration not stated),inactive,-0.885%,–
Cc1ccc(C(C)C)c(OCC(=O)NNC(=O)C(C(C)C)N2C(=O)c3ccccc3C2=O)c1 (configuration not stated),16.4 µM (active),-20.9%,–
CC(C)NC(=O)c1ccccc1NC(=O)CS(=O)(=O)Cc1ccccc1,inactive,14.5%,–
O=C1CCc2cc(S(=O)(=O)NC3CCCCC3)cc3c2N1CC3,–,–,inactive [at 0.0737 µM]
CS(=O)(=O)N(CC(=O)N1CCc2ccccc2C1)Cc1ccc(F)cc1,0.13 µM (active),-12.3%,–
CN(C)CCC1CCN(c2cc(C#N)c(C#N)cc2[N+](=O)[O-])CC1,inactive,-1.99%,–
Cc1cccc(NC(=O)CSc2nc3ccccc3nc2N2CC(C)OC(C)C2)c1 (configuration not stated),inactive,8.93%,–
C=CCNC(=S)N1CC2(C)CN(C(=S)NCC=C)CC(C)(C1)C2=O,inactive,9.2%,–
CCCn1c(N)c(C(=O)CN(C)CC(=O)Nc2cc(C)ccc2C)c(=O)[nH]c1=O,inactive,15.5%,–
CCCCCCCNC(=O)C1(CC2CC(c3ccc(Cl)cc3)=NO2)CCNCC1 (configuration not stated),inactive,-6.47%,–
Cc1[nH]c2ccccc2c1C(c1ccccn1)N1CCC(C(N)=O)CC1 (configuration not stated),inactive,-13.7%,–
Cc1nnc(NC(=O)c2ccccc2C(=O)O)s1,inactive,10.9%,–

SMILES,Potency,cell number change,outcome
Cc1cccc(NC(=O)CCNC(=O)c2ccccc2Cl)n1,inactive,–,–
O=C(NCc1ccc2c(c1)OCO2)c1nc(S(=O)(=O)Cc2ccccc2)ncc1Cl,inactive,–,–
C=CCN(C(=O)c1csnn1)C(C(=O)NC1CCCC1)c1ccccc1 (configuration not stated),inactive,15.2%,–
Cc1ccc(S(=O)(=O)NCc2ccccc2)cc1C(=O)N(C)CC(=O)Nc1c(Cl)cccc1Cl,inactive,–,–
CCOc1cc(CNCCCN2CCOCC2)ccc1OCC(=O)Nc1cccc2ccccc12,inactive,9%,–
CCc1nnc(NC(=O)CSc2nnc(C)n2CC2CCCO2)s1 (configuration not stated),inactive,6.32%,–
CC(=O)NCCc1ccc(S(=O)(=O)Nc2ccc(C)c(S(=O)(=O)N3CCOCC3)c2)cc1,inactive,-24.8%,–
CCn1nc(NS(=O)(=O)c2ccc(NC(C)=O)cc2)c2cc3ccccc3nc21,inactive,-12.4%,–
C=CCn1cccc(C(=O)Nc2ccc(SC)cc2)c1=O,4.11 µM (active),16.6%,–
O=C(CN1C(=O)/C(=C/c2cccc(Br)c2)SC1=S)NCCCN1CCOCC1,inactive,–,–
CC(C)n1nc(C(=O)Nc2cccc(S(=O)(=O)NCc3ccco3)c2)c2ccccc2c1=O,inactive,-6.04%,–
CC(=O)Nc1ccc(NC(=O)C(C)OC(=O)CCc2nc3ccccc3s2)cc1 (configuration not stated),inactive,4.88%,–
Cc1c(C(=O)NCCCN2CCCC2=O)oc2ccc(S(=O)(=O)N3CCOCC3)cc12,inactive,-0.135%,–
Cc1ccc(C2=NCCn3c2c2ccc([N+](=O)[O-])cc2[n+]3[O-])cc1,0.58 µM (active),-25.9%,–
O=C(O)c1ccccc1C(=O)N1CCN(c2ccccc2)CC1,inactive,0.845%,–
CCNC(=O)C(=O)Nc1cc2c3c(c1)CCN3C(=O)CC2,6.51 µM (active),-2.95%,–
O=C(CSc1nc2ccccc2[nH]1)NCC1CCCO1 (configuration not stated),inactive,1.54%,–
COc1cc2c(cc1OC)C(COc1ccc(F)cc1)N(C(C)=O)CC2 (configuration not stated),inactive,-4.23%,–
COc1cccc(-c2ccc(C#N)c(SCC(=O)NCc3ccco3)n2)c1,inactive,0.401%,–
CCOC(=O)C1=CN(c2cccc(F)c2)C=C(C(=O)OCC)C1c1cc(OC)c(O)c([N+](=O)[O-])c1,inactive,–,–
N#CC(c1ccc(F)cc1)c1ccc(C(=O)c2ccccc2)cc1 (configuration not stated),inactive,-0.0722%,–
Cc1sc2ncnc(SCC(=O)Nc3ccc(CN4CCCC4)cc3)c2c1C,inactive,13.1%,–
Cn1c(=O)c2c(nc(NCc3ccco3)n2CC(O)CO)n(C)c1=O (configuration not stated),inactive,9.76%,–
CCN(CC)CCNC(=O)CCc1n[nH]c(=O)c2ccccc12,inactive,-11.1%,–

SMILES,Potency,cell number change,outcome
COC(=O)c1ccc(Cl)c(NC(=O)CN2CCOCC2)c1,inactive,-12.2%,–
CC1=[N+](CC(=O)NC(C)(C)C)CCc2ccccc21,inactive,-0.377%,–
CN(CC(=O)Nc1ccc(Cl)c(Cl)c1)C(=O)CNC(=O)Cc1ccccc1,inactive,-4.02%,–
Nc1nc(SCC(=O)Nc2cccnc2Cl)n[nH]1,inactive,–,–
CC1Cc2ccccc2C(CCc2ccccc2)=N1 (configuration not stated),inactive,-1.48%,–
CN(CC(=O)Nc1ccc(Cl)cc1)C(=O)c1cc(-c2cccs2)nn1-c1ccccc1,inactive,15.7%,–
O=C(Nc1ccc(C2CC2(Cl)Cl)cc1)c1cccc([N+](=O)[O-])c1 (configuration not stated),20.6 µM (active),-18.3%,–
CCOC(=O)N1CCN(CC(O)c2c[nH]c3ccccc23)CC1 (configuration not stated),inactive,14.4%,–
CCCCC(=O)N1CCCC(C(=O)OCC)C1 (configuration not stated),inactive,23.1%,–
CCCCOC(=O)c1ccc(Nc2ncnc3nc[nH]c23)cc1,inactive,2.99%,–
COc1cccc(CNC(=O)C2(C)Oc3ccccc3NC2=O)c1 (configuration not stated),23.1 µM (active),10.7%,–
N=c1n(CCN2CCCC2)c2ccccc2n1CC(O)c1ccco1 (configuration not stated),23.1 µM (active),7.5%,–
O=[N+]([O-])c1ccccc1S(=O)(=O)N1CCSCC1,inactive,-12%,–
O=C(Cc1ccc(Cl)cc1)NNS(=O)(=O)c1ccc([N+](=O)[O-])cc1,inactive,7.62%,–
CCN1CCN(CCNC(=O)c2ccc(CS(=O)c3ccc(Cl)cc3)o2)CC1 (configuration not stated),inactive,–,–
CC(=O)NCC1CCCN(C(=O)c2oc3c(F)cccc3c2C)C1 (configuration not stated),inactive,-13.1%,–
O=C(NCc1ccccc1)/C(=C/c1ccc([N+](=O)[O-])cc1)NC(=O)c1ccco1,inactive,-3.81%,–
CN(c1ccccc1)C(c1ccc(F)cc1)c1nnnn1CC1CCCO1 (configuration not stated),inactive,–,–
O=C1Nc2ccc(Cl)cc2C12OCCCO2,inactive,13.2%,–
C/C(=N\NC(=O)CCC(=O)Nc1ccc(C)c(C)c1)C1CC1,6.51 µM (active),18.1%,–
COC(=O)CN(c1cccc(C(C)=O)c1)S(C)(=O)=O,inactive,-12.6%,–
Cc1cc(C)c(S(=O)(=O)N2CCN(C(=O)c3c(C)noc3C)CC2)c(C)c1,inactive,-0.389%,–
O=C(CNc1cccc2ccccc12)N/N=C/c1ccc([N+](=O)[O-])cc1,inactive,-4.75%,–
